Screens from PubChem.
Many of the other results were omitted from the sample, so hits are more common in it than they were.
p53ts 39C tox – p53ts cell cytotoxicity, nonpermissive temperature. H1299-p53A138V viability at 39C, ATP luminescence, 24 h. Potency, µM (doses to about 46.1 µM), inactives show top-dose activity change, negative = cell killing, hits mostly cytotoxic. 1.5% of 130,000 active; note: potency is the fitted concentration of half-maximal effect; % is set by controls: 0 for no effect and ±100 for the full control effect; nearly all actives have a fitted effect of over 55% in size
IkB signaling – suppresses IkB signaling in ABC-DLBCL reporter cells. ABC-DLBCL IkBa-CBG/CBR dual luciferase ratio, 4 h; response scale: scaled: untreated 0%, proteasome inhibitor 100%. Potency, µM (series often up to 57.1 µM), for the others: at the highest dose IkBa stabilization activation. 0.04% of 110,000 active. AID 445; active = well fitted curve in the direction sought with a large enough effect in the signal ratio, not every such curve was filed as active; inconclusive = small, poorly fitted or top-dose-only effect, or a change in a side signal; the % refers to the signal ratio;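 note: potency is the fitted concentration of half-maximal effect; the direction sought is a rising ratio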
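Curves were fitted separately to fusion (green), unfused (red) and ratio luminescence, then classed by r2, magnitude and activity. Cells: OCI-Ly3, 4 h compound plus doxycycline at 37C; 10 uM MG-132 defined full response.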
Imprint erasure – induces erasure of genomic imprints in mouse ES cells; mouse ES Peg3-LacZ reporter, beta-gal luminescence, 40 h; Potency, µM (titrated, usually from 60.7 µM), without a hit: at the highest dose activity change, positive = activation, hits mostly activators; 0.02% of 110,000 active; AID 1948; note: potency is the fitted concentration of half-maximal effect
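Gelatin-coated wells received 300 freshly trypsinized female ES cells with a Peg3LacZ-Neo reporter on the maternal allele, then incubated 40 hours at 37C. BetaGlo was added for 5 minutes at room temperature before a single luminescence read.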
IMPase cell inh – cell-permeable inhibitors of inositol monophosphatase (IMPase); 120,000 tested, under 10 active; P97697; inhibition (IP1 accumulation), % at 46.1 µM; CHO-M1 cells, IP1 accumulation, HTRF TR-FRET ratio; active = well fitted curve in the direction sought with a large enough effect in the signal ratio, not every such curve was filed as active; inconclusive = small, poorly fitted or top-dose-only effect, or a change in a side signal; inactive = no such curve, though single readings can be large or run the other way; the % refers to the signal ratio;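 note: cells stimulated with carbachol in lithium chloride buffer; plate controls were DMSO basal wells for no effect and reference inhibitor wells for full effect; higher means more IMPase inhibition seen as more IP1 and lower FRET ratio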
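Cellular IMPase inhibition is scored as a rise in cytosolic IP1, detected by competitive TR-FRET between d2-labelled IP1 and a europium anti-IP1 antibody. M1-expressing CHO cells were stimulated with carbachol for 30 min at 37C, with lithium (50 mM LiCl) present in the buffer.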
p53ts 32C tox – p53ts cell cytotoxicity, permissive temperature. H1299-p53A138V at 32C, ATP luminescence viability, 24 h. Potency, µM (doses to about 46.1 µM), for inactives: top-dose activity change, negative = cytotoxicity, most hits filed as cytotoxic. 0.93% of 130,000 active;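 note: potency is the fitted concentration of half-maximal effect; 0% = DMSO and -100% = full killing by reference compound; nearly all actives have a fitted effect of over 55% in size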
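Cells: H1299 p53ts (A138V), 600/well, pre-incubated 16–30 h at 37C. Cpd up to 46 uM, 24 h, 32C. Readout: ATPlite luminescence, 20 min RT. Normalization: DMSO vs tamoxifen 100 uM. AC50 by Hill equation.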
Luciferase inh – inhibitors of firefly luciferase; AID 411; Potency, µM (series often up to 57.1 µM), for the others: at the top dose activity change, negative = inhibition, most hits filed as inhibitors; 2.2% of 72,000 active; purified firefly luciferase, luminescence, 8 min; note: potency is the fitted concentration of half-maximal effect; % is set by controls: 0 for no effect and ±100 for the full control effect; nearly all actives have a fitted effect of over 40% in size
Target sequence (P08659 whole entry, looked up): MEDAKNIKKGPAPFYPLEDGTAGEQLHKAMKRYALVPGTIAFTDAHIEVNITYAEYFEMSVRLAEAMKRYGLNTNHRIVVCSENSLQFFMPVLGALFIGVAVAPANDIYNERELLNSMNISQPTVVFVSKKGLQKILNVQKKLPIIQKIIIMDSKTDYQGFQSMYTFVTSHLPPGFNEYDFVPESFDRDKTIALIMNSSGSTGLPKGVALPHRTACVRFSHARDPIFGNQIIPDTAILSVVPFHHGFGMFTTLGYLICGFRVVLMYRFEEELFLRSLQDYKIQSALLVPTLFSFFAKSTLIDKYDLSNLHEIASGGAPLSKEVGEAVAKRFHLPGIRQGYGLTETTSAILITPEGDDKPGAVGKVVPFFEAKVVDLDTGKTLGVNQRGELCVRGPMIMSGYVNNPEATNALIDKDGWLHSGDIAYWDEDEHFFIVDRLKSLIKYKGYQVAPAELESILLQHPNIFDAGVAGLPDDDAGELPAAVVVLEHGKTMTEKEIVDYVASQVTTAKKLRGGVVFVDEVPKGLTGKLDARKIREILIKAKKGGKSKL
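qHTS concentration-response profiling: light output of P. pyralis luciferase with luciferin and 10 uM ATP, imidazole buffer pH 7.2. Read by luminescence after 8-min room-temperature incubation.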
Numbers without * were called inactive; ? = inconclusive; . = not tested or not shown; ! = a repeat was not active; [ ] = dose if it differs, or a comment. Unless noted, calls come from the whole dose curve; as a rule, active = well fitted curve in the direction sought with a large enough effect; inconclusive = small, poorly fitted or top-dose-only effect, or another doubt; inactive = no such curve, though single readings can be large; an effect the other way counts as inactive or inconclusive.

SMILES	p53ts 39C tox	IkB signaling	Imprint erasure	IMPase cell inh	p53ts 32C tox	Luciferase inh
Cc1oc(-c2ccc3c(c2)OCCO3)cc1C(=O)O	?	?	-94%	-1	20µM*	-19%
c1ccn2c(SCc3ccc4c(c3)OCO4)nnc2c1	-7%	0%	-50%	-1	-1%	-2%
Cc1ccc2nc(-c3cccc(S(=O)(=O)N(C)C)c3)cn2c1	?	-3%	-18%	2	?	13µM*
CCC(=O)Nc1cccc(-c2cn3ccsc3n2)c1	-16%	0%	-8%	7	-15%	?
CN1[C@@H]2CC(OC(=O)[C@H](CO)c3ccccc3)C[C@@H]1[C@H]1O[C@H]12 (stereo partly specified)	.	0%	-8%	14	.	2%
O=c1[nH]c(Cl)nc2c1ncn2C1OC(CO)C(O)C1O (stereo unspecified)	8%	.	1%	.	-7%	.
Cc1c(C(=O)N2CCc3ccccc3C2)sc2nc(-c3ccccc3)cn12	-12%	?	-13%	9	-2%	-1%
CCn1c(=O)n(CC)c2cc(N3CCCCC3)c(NC(=O)Nc3ccccc3C(F)(F)F)cc21	?	?	-6%[10.9 µM]	.	11%	.
CCCCN(C)CCNC(=O)C1CCN(c2nc3ccc(CC)cc3s2)CC1	16µM*	?	-9%[10.9 µM]	.	10µM*	.
Cc1nc2c(C(=O)NC(C)c3ccccc3)cnn2c(C)c1Cc1ccccc1 (stereo unspecified)	20µM*	?	-17%[10.9 µM]	.	?	.
CC(C)NC(=O)N1CCC2(CC1)CCN(S(C)(=O)=O)CC2	3%	4%[11.4 µM]	.	.	-11%	1%[11.4 µM]
Cc1ccc(C(=O)Nc2ncc(Cc3ccccc3)s2)o1	?	2%	-48%	1	?	13µM*
Cc1ccc(S(=O)(=O)N[C@H]2COC(=O)C/C=C\[C@@H](C)[C@H](NS(=O)(=O)c3ccc(C)cc3)COC(=O)[C@H](C)NC(=O)C/C=C\[C@H]2C)cc1	10%[9.22 µM]	.	.	.	-4%[9.22 µM]	2%[11.4 µM]
COc1ccc2[nH]cc(CCNc3nc(-c4ccc(C(=O)N(C)C)cc4)nc4ccccc34)c2c1	?	-5%[11.4 µM]	-31%	.	?	-26%[2.29 µM]
Cc1cccc(OCCSc2nc3ccc(NC(=O)COc4ccccc4F)cc3s2)c1	-1%	0%	-18%[10.9 µM]	.	-9%	.
Cc1ccccc1C(=O)Nc1cccc(N)c1	2%	5%	-19%	2	-1%	-2%
CCSc1nnc(NC(=O)CSc2nc3c(cc2C#N)CCCC3)s1	.	.	.	9	.	.
Cc1ccc(Cc2cnc(NC(=O)c3cccs3)s2)cc1	.	.	.	3	.	.
COc1ccc(NC2=Nc3ccccc3CC2)cc1	-22%	?	-84%	6	-12%	20µM*
CC(C)C(=O)Nc1cccc(-c2cn3ccsc3n2)c1	-3%	3%	6%	-4	?	?
COc1ccccc1-c1ccc(Nc2cccc(C(F)(F)F)c2)nn1	7%	.	.	22	13%	.
Cc1ccc(Cl)cc1-n1c(CCC(=O)O)ccc1-c1cccs1	0%	?	-7%[10.9 µM]	-8	-6%	.
CC(=O)c1cc(C(=O)Nc2cccc(C)c2)c2ccccn12	-27%	10%	8%[10.9 µM]	.	-9%	.
Clc1cc(Cl)c(OCc2nc(-c3ccccn3)no2)cc1Cl	?	0%	-70%	-1	?	13µM*
Cc1cccc2cccnc12	0%	-1%	5%	.	-15%[1.84 µM]	.
SMILES	p53ts 39C tox	IkB signaling	Imprint erasure	IMPase cell inh	p53ts 32C tox	Luciferase inh
COc1ccc(C(CC(=O)Nc2nccs2)n2cccc2)cc1 (stereo unspecified)	?	?	-50%	6	?	16µM*
O=S(=O)(NCCNC/C=C\c1ccc(Br)cc1)c1cccc2cnccc12	16µM*	-4%	.	8	?	1%
COc1ccc(NC(=O)Nc2ccc(OCC(=O)N3CCOCC3)cc2)cc1OC	?	0%	2%	2	?	13µM*
Cc1ccc(C)c(N2CCN(CCCNC(=O)c3ccc4nc(CCc5ccccc5)oc4c3)CC2)c1	25µM*	?	-18%[10.9 µM]	.	-27%	.
Cc1cc(C)nc(Nc2nc3ccccc3[nH]2)n1	-6%	1%	-3%	-4	-6%	-3%
O=C(O)/C=C(/C(=O)O)[C@]12CCN3CC4=CCO[C@@H]5CC(=O)N[C@@H]1C5[C@H]4C[C@H]32 (stereo partly specified)	.	.	4%[10.9 µM]	.	.	.
CCN(CC)c1ccc(NC(=O)c2cccnc2)cc1	.	.	.	13	.	.
CCOC(=O)c1sc2nc3c(cc2c1N)COC(C)(C)C3	-7%	0%	-26%	.	-18%	20µM*
O=C(Cn1ncc2c3ccccc3n(Cc3ccccc3F)c2c1=O)NC1CCCCCC1	7.9µM*	1%	-16%[10.9 µM]	.	-11%	.
Cc1occc1C(=O)Nc1cccc2ccccc12	-25%	?	-83%	4	-26%	25µM*
COc1ccc(C(=O)Nc2ccc3c(c2)Cc2ccccc2-3)cc1	.	.	.	-10	.	.
C=CCn1c(-c2cccs2)nc2nc3ccccc3nc21	?	-2%	-34%	-3	?	20µM*
CCCSc1oc(-c2cccs2)nc1S(=O)(=O)c1ccc(C)cc1	1%	?	-19%[10.9 µM]	.	1%	.
CC(=O)C(C(C)=O)c1c(Cl)c(O)c(O)c2c(C(=O)c3ccccc3)coc12	?	?	-35%	10	13µM*	?
COc1cccc(-c2nc(NC3CC3)c3ccccc3n2)c1	-15%	-1%[11.4 µM]	-10%	.	?	0%[2.29 µM]
CCOc1ccccc1C1CC(=O)NC(C)=C1C(=O)OCc1ccc(C)cc1 (stereo unspecified)	-20%	?	-2%[10.9 µM]	6	3%	.
COc1cc(OC)c(NC(=O)CCCn2nc(C)c3sc4ccccc4c3c2=O)cc1Cl	13µM*	0%	-22%[10.9 µM]	.	-26%	.
CCOCCCN1C(=O)c2[nH]nc(-c3ccccc3O)c2C1c1ccc(CC)cc1 (stereo unspecified)	?	?	-14%[10.9 µM]	.	-16%	.
CC(C)(C)c1ccc(Cn2nnc3c(=O)[nH]c(C4CCN(C(=O)Cc5cccs5)CC4)nc32)cc1	16µM*	?	-21%	-7	?	5%
C#CCOc1ccc(-c2nnc(Nc3ccc(NC(C)=O)cc3)c3ccccc23)cc1	-23%	?	-6%[10.9 µM]	3	-6%	.
O=c1c(-c2ccc(O)cc2)coc2cc(O)cc(O)c12	?	?	-31%	6	10µM*!	0%
O=c1cc(-c2ccccc2)oc2cc(O[C@H]3O[C@H](CO)[C@@H](O)[C@H](O)[C@@H]3O)c(O)c(O)c12	.	0%[11.4 µM]	.	.	.	-1%[11.4 µM]
COc1ccc2nc(-c3ccccc3)[nH]c2c1	13µM*	?	-95%	-6	10µM*	6.3µM*
CCCCN(C)S(=O)(=O)c1ccc(C(=O)Nc2nnc(-c3cccs3)o2)cc1	7.9µM*	?	-45%	-2	-24%	-1%
